# Measurements as given in PubChem BioAssay AID1347131 (National Center for Advancing Translational Sciences (NCATS), 2019).
# Out of some 410,000 compounds screened, about 2,000 (0.49%) were called active. Where a call stands in place of a potency, no number is given. Inconclusive results (about 8%) are left out. The call rests on the fitted dose curve; tested in HEK293 reporter line. The sample as a whole holds a higher share of actives than the screen did.
# Test: qHTS Assay for Foot and Mouth Disease Virus Antivirals: Primary Screen against the MLPCN compound library; further: nearly all actives have a fitted effect of over 55% in size
# Conditions: FMDV antiviral cell-based qHTS; series mostly up to 57.9 µM
# Potency means the concentration at half of the fitted maximal effect.
row,Compound,Potency
1,Cn1c(=O)[nH]c(=O)c2c1nc(NCc1ccccc1)n2CCCc1ccccc1,inactive
2,O=C(OC1C2CCC1C1CN(CCc3ccccc3)CC12)c1ccccc1 (centres undefined),inactive
3,O=C(c1ccco1)N1CCN(c2ncnc3c2[nH]c2ccc(Br)cc23)CC1,31.6 µM (active)
4,Cc1[nH]c2ccccc2c1C(=O)CN1C(=O)C(=O)N(CCC2=CCCCC2)C1=O,inactive
5,CN(CCC#N)c1ccc(/C=C(\C#N)c2ccccn2)cc1,14.1 µM (active)
6,CC1CCCCN1C(=O)CSc1c2c(nc3cc(Cl)ccc13)CCCC2 (centres undefined),inactive
7,O=S(=O)(c1ccc(Cl)cc1)N1CCc2ccccc21,inactive
8,Cc1ccc(-c2csc(Nc3ccc(S(N)(=O)=O)cc3)n2)o1,inactive
9,CCOc1ccc(NC(=O)N(Cc2ccc(CC)cc2)Cc2cn[nH]c2-c2ccc(OC)cc2)cc1,inactive
10,Cc1ccccc1CN1C2=NCCN2c2ccccc21,inactive
11,CN1CCN(c2ccc(NC(=O)c3ccc4ccccc4c3)cc2)CC1,22.4 µM (active)
12,N#C/C(=C/c1ccc(N2CCOCC2)o1)c1nc2ccccc2[nH]1,8.91 µM (active)
13,O=C(/C=C/c1cccs1)N1CCC2(CC1)Oc1ccc(Cl)cc1C(=O)C21CC(c2cccnc2)=NO1 (centres undefined),inactive
14,COc1ccccc1Nc1cc(C)nc2c(C)ccc([N+](=O)[O-])c12,inactive
15,COc1ccc2oc(C(=O)Nc3nc4ccc(S(C)(=O)=O)cc4s3)c(C)c2c1,inactive
16,N#C/C(=C\c1ccc(N2CCOCC2)o1)c1nc2ccccc2[nH]1,10 µM (active)
17,COc1ccc(C(C)(O)c2nc(-c3ccc(S(C)(=O)=O)cc3)cs2)cc1 (centres undefined),inactive
18,Cc1cccnc1Nc1nc(-c2ccccn2)cs1,11.2 µM (active)
19,O=C(CN1CCN(S(=O)(=O)c2cc(C(F)(F)F)ccc2Cl)CC1)N1CCc2ccccc2C1,inactive
20,Brc1ccc([C@H]2C=C[C@H]3CCCN4CC[C@H]2[C@@H]3[C@]42CO2)cc1,inactive
21,NC(=O)COc1ccccc1/C=C1/SC(=O)N(CC(=O)N2CCc3ccccc3C2)C1=O,inactive
22,Cc1sc(NC(=O)c2ccccc2)c(C(=O)c2ccccc2)c1C,inactive
23,Cc1cc(C)c2nc(C(F)(F)F)nc(N3CCN(C(=O)c4ccco4)CC3)c2c1,inactive
24,Cc1cc2ncc(-c3cccs3)nc2cc1C,11.2 µM (active)
25,O=C(NC(=S)Nc1ccc2c(c1)OCO2)c1ccc(Cl)cc1,inactive
26,COc1ccc(Nc2ccc(N3C(=O)CC(C)C3=O)cc2[N+](=O)[O-])cn1 (centres undefined),inactive

row,Compound,Potency
1,c1csc(CNc2ccc3c(c2)OCCO3)c1,inactive
2,CCN(CC)CCN(C(=O)c1ccc2c(c1)CCCC2)c1nc2ccc(C)cc2s1,inactive
3,Cn1c(SCC(=O)NCC2CCCO2)nnc1-c1c[nH]c2ccccc12 (centres undefined),inactive
4,CC(C)Oc1ccc(C(=O)NCC(=O)N2CCN(S(=O)(=O)/C=C/c3ccccc3)CC2)cc1,inactive
5,O=S(=O)(Nc1ccc2ccccc2n1)c1ccc2c(c1)CCO2,inactive
6,CC(C)Oc1ccc(C(=O)Nc2ccc3oc(-c4ccncc4)nc3c2)cc1,inactive
7,Cc1cccc(CNc2ncnc3ccc(-c4ccc5c(c4)OCCO5)cc23)c1,inactive
8,O=C(/C=C\Nc1ccccn1)c1ccccc1,10 µM (active)
9,CCn1c(N2CCN(S(=O)(=O)c3ccccc3C(F)(F)F)CC2)nc2ccccc21,inactive
10,COc1ccc(/C=N/Nc2cc(C)nc3ccccc23)cc1,inactive
11,COC(=O)c1nnn(-c2nonc2N)c1CSc1nc2ccccc2s1,inactive
12,CCOc1cccc(C(=O)Nc2ccc(S(=O)(=O)N(Cc3ccccc3)c3ccccc3)cc2)c1,inactive
13,C=CCOc1ccc(/C=C2/C(=O)ON=C2C)cc1OCC,31.6 µM (active)
14,Cc1ccccc1N1CCN(C2CCCN(C(=O)CCC3(C)CC3)C2)CC1 (centres undefined),inactive
15,Clc1cc(Br)ccc1OCCCNCc1ccccc1,inactive
16,Cc1cc(O)ccc1Nc1nc(-c2cccs2)cs1,20 µM (active)
17,CC(C)(C)NC(=O)c1ccc(COc2ccc(Cl)cc2Cl)o1,inactive
18,O=C(Nc1ccc2nc(SCCOc3ccccc3)sc2c1)c1cccs1,inactive
19,O=C(COC(=O)/C=C/c1cccs1)Nc1ccc(Cl)cc1F,inactive
20,Nc1nonc1C(=O)NCCNCc1ccc(Cl)c(Cl)c1,inactive
21,CCOC(=O)c1cn[nH]c1NC(=S)Nc1ccc(OC)cc1,17.8 µM (active)
22,CCOC(=O)[C@H]1[C@H]2COc3ccccc3[C@@H]2N2C(=O)c3ccc(Cl)cc3NC(=O)[C@@]12C,inactive
23,Cc1ccc(S(=O)(=O)N/N=C/c2ccc(OCC(=O)N3CCOCC3)cc2)cc1,inactive
24,C=CC[C@@H](CC(=O)OC(C)(C)C)C(=O)OC[C@@H]1CCCN1C(=O)[C@@H](CC=C)CC(=O)N[C@H](CO)Cc1ccccc1,14.1 µM (active)
25,c1ccc(-c2nc3ccccn3c2-c2ccccc2)cc1,inactive
26,O=C(/C=C/Nc1ccccc1)c1ccccc1,7.94 µM (active)

row,Compound,Potency
1,CCOc1cc(CNCc2ccncc2)cc(Br)c1OCc1ccccc1F,inactive
2,O=C(/C=C/Nc1ccccc1F)c1ccc(Br)cc1,12.6 µM (active)
3,Brc1ccc(-c2cn3ccccc3n2)cc1,11.2 µM (active)
4,C/C(N)=C(/C#N)C(=O)CSc1nc2scc(-c3ccc(F)cc3)c2c(=O)n1C,inactive
5,Cc1ccc2nc(-c3ccc(NC(=O)CCS(=O)(=O)c4ccccc4)cc3)sc2c1,10 µM (active)
6,COc1ccc(C(CC(=O)Nc2cc([N+](=O)[O-])ccc2OC)c2ccccc2)cc1 (centres undefined),inactive
7,CN(C)c1ccc(-c2nc3ccccc3c(=O)[nH]2)cc1,20 µM (active)
8,Cc1ccc(C)c(Nc2cc(C)nc3ccccc23)c1,inactive
9,CCCOc1ccc(C(=O)Nc2ccc3oc(-c4cccc(Cl)c4Cl)nc3c2)cc1,inactive
10,COC(=O)c1ccc(-c2nc3ccccc3[nH]2)cc1,15.8 µM (active)
11,CCCc1cnc(N2CCN(C(=O)c3ccc(F)cc3)CC2)nc1,inactive
12,CSc1nc(Nc2ccc(C)cc2C)cc(-c2ccccc2)n1,inactive
13,CC(C)(C)c1ccc(C(=O)Nc2nnc(SCC(=O)NCC3CCCO3)s2)cc1 (centres undefined),14.1 µM (active)
14,COc1ccccc1NS(=O)(=O)c1cccc(C(=O)N/N=C/c2ccc(N3CCOCC3)cc2)c1,inactive
15,O=C(CCCOc1ccc(Cl)cc1)NCC1CCCO1 (centres undefined),inactive
16,Cc1ccc(-n2ncc3c(N4CCCCC4)ncnc32)cc1,inactive
17,O=C(Nc1ccccc1)/C(=C/c1ccccc1)c1ccccc1,inactive
18,CN(CCOc1ccc(Cl)cc1)CC(=O)Nc1ccc(OC(F)(F)F)cc1,inactive
19,Cc1ccc(C(=O)N(CC(=O)Nc2sc(C)c(C)c2C(N)=O)C2CCCC2)cc1,inactive
20,Cc1ccc(S(=O)(=O)Nc2nc(C)c(C)s2)cc1,inactive
21,COc1ccc(-c2cc(=NC(CC(C)C)C(=O)O)c3cc(C)ccc3o2)cc1 (centres undefined),inactive
22,CCOCCc1nnc(NC(=O)CS(=O)(=O)Cc2ccccc2)s1,inactive
23,COc1ccc(C[C@H]2CN3C(=NC[C@@H]3Cc3ccc(O)cc3)N2C[C@H](C)NC(=O)CCC2CCCCC2)cc1,inactive
24,N#Cc1c(/N=C/c2cccs2)sc2c1CCCCC2,25.1 µM (active)
25,Cc1ccc(CSc2nc3ccccc3cc2C=O)cc1,inactive
26,COc1ccccc1OCC(=O)Nc1cc(S(=O)(=O)N2CCCCC2)ccc1N1CCCCC1,inactive

row,Compound,Potency
1,CN(CC(=O)NCc1ccccc1)CC(=O)Nc1ccc(Cl)c(C(F)(F)F)c1,inactive
2,O=C(Nc1ccc(N2CCOCC2)cc1)c1cnccn1,12.6 µM (active)
3,O=C(CCCCn1c(=O)c2ccccc2n(CC(=O)Nc2cccc(F)c2)c1=O)NCc1ccccc1Cl,inactive
4,CCc1cc(=O)[nH]c(SCc2nc(-c3ccc(C(F)(F)F)cc3)no2)n1,inactive
5,COc1ccccc1OCCNC(=O)c1cc(C2CC2)nc2c1cnn2C(C)C,inactive
6,COc1cc(OC)cc(C(=O)Nc2nnc(SCC(=O)NCc3ccco3)s2)c1,inactive
7,COc1ccc2oc(=O)c(C(=O)NCCc3c(C)[nH]c4ccc(C)cc34)cc2c1,inactive
8,O=C(/C=C\Nc1ccc2c(c1)OCO2)c1ccc2c(c1)OCO2,17.8 µM (active)
9,Cc1ccc(NC(=S)Nc2ccc3[nH]c(=O)[nH]c3c2)cc1,inactive
10,COc1cc(OC)c(OC)cc1CN1CCc2nc(N3CCN(c4ncccn4)CC3)ncc2C1,inactive
11,C[C@H](CO)N1C[C@H](C)[C@@H](CN(C)C(=O)NC2CCCCC2)Oc2c(NS(=O)(=O)c3cccs3)cccc2C1=O,inactive
12,Cc1cc(OCc2nc(-c3ccncc3)no2)cc(C)c1Cl,inactive
13,Cc1ccc(C(=O)Nc2ccccc2C(=O)O)cc1S(=O)(=O)Nc1ccccc1,inactive
14,Cc1cc(C)n2c(Nc3c(C)cccc3C)c(-c3ccccn3)nc2n1,inactive
15,CCN1C(=O)CC(C(C)C)N(C2CCCC2)c2nc(Nc3ccc(C(=O)NC4CCN(C)CC4)cc3OC)ncc21 (centres undefined),inactive
16,CN(C)c1cccc(F)c1C(=O)NC(=O)Nc1ccc(Cl)cc1,inactive
17,Cc1cc(C)c(NS(=O)(=O)c2ccc3c(c2)NC(=O)CC(=O)N3)c(C)c1,inactive
18,FC(F)C(F)(F)Oc1cccc(Nc2nccn3c(-c4ccc5ccccc5c4)cnc23)c1,inactive
19,COc1ccccc1N1CCN(c2ncnc3c2cnn3-c2ccc(C)cc2)CC1,inactive
20,COc1cccc(/C=N/NC(=O)c2nc(-c3ccccc3)cc(-c3ccccc3)n2)c1,inactive
21,COc1ccccc1N1CCN(Cc2cc(=O)oc3cc(C)ccc23)CC1,inactive
22,COc1ccc(NC(=O)c2ccc(COc3ccccc3OC)o2)cc1OC,inactive
23,Cc1ncsc1CCC(=O)N1CCCC(c2nc(-c3ccncc3)ncc2-c2ccccc2)C1 (centres undefined),inactive
24,Cc1ccc2c(c1)N(C(=O)Nc1cccc3c1CCCC3)CCO2,inactive
25,O=C(c1ccco1)N1CCN(c2c([N+](=O)[O-])nn(-c3cccc(Cl)c3)[n+]2[O-])CC1,inactive
26,COc1ccc(-c2nsc3c(N4CCCCC4C)ncnc23)cc1 (centres undefined),inactive
